Measurements as given in PubChem BioAssay (NCI).
This is part of a sample that, as a whole, favours compounds with a hit. Of some 83,000 tested, about 20% had one in any assay.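 Compound tested at a single concentration for 48 hours in 96-well plates; a percent growth value below 10 was scored as active.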 Calls of active or inactive are those of the source.

These compounds were tested on HL-60(TB) leukemia (assay: NCI-60 one-dose screen, 48 h (100 = growth as untreated, 0 = no growth, -100 = all killed)). Conditions: 10 µM unless noted.

Row | SMILES | growth
1 | OC(c1ccc(F)c(C(F)(F)F)c1)c1cnccc1NC1CCCCC1 (stereo not given) | 30.9% (inactive)
2 | COc1cc(NCc2ccc3nc(N)nc(N)c3c2C)cc(OC)c1OC (tested in a mixture with another compound) | 25.7% (inactive)
3 | CC/C(=C(/c1ccc(Cl)cc1)c1ccc(OCCN(C)C)cc1)c1ccc(Cl)cc1 | 64.9% (inactive)
4 | CN1CCN(Cc2ccc(NC(=O)c3cc(C#Cc4cnc(N)c5ncccc45)n(C)n3)cc2C(F)(F)F)CC1 | 107% (inactive)
5 | CCN(CC)CCCC(C)Nc1c(-c2ccccc2)cnc2cc(Cl)ccc12 (stereo not given) | 56.3% (inactive)
6 | CN(C)CCCn1c2c(c3ccncc3c1=O)C(=O)c1ccccc1-2 | -19.8% (active)
7 | COc1ccc(-n2c(C)cc(-c3ccccc3)c2C)cc1 | 23.2% (inactive)
8 | COc1cc2ncnc(Nc3ccc(F)c(Cl)c3)c2cc1NC(=O)/C=C/CN1CCCCC1 | -50.2% (active)
9 | O=[N+]([O-])c1ccc(N=Nc2c(Cl)cc(O)cc2Cl)cc1 | -31.9% (active)
10 | CC(=O)C1CCC2C3CC(C)=C4CC(O)CCC4(C)C3CCC12C (stereo not given) | 98.7% (inactive)
11 | COc1ccc2nc3ccccc3c(NCc3ccc(C)cc3)c2c1 | 0.0372% (active)
12 | COc1cc(OC)cc(-c2ccc(-c3ccc(C(=N)N)cc3)s2)c1 | -57.8% (active)
13 | COc1ccc(/C=C2\COc3ccc(O)c(O)c3C2=O)cc1OC | -28.7% (active)
14 | Cc1c2cnccc2c(C)c2c1c1cc(C#N)ccc1n2C | -48.8% (active)
15 | Nc1c2c(c(O)c3c1=C(CO)C=N3)=NCCS2=O (stereo not given) | -42.1% (active)
16 | COc1ccc(/C=C(\C#N)c2cc(OC)c3c(c2)OCO3)cc1 | -1.4% (active)
17 | O=[N+]([O-])c1ccc(-c2nc(-c3ccccc3)c(-c3ccccc3)n2-c2ccccc2)cc1 | -16.4% (active)
18 | O=C(C(=O)N1CCCCC1)c1ccc(OC2OC(CO)C(O)C(O)C2O)cc1 (stereo not given) | 77.8% (inactive)
19 | NC1=Nc2ccccc2N(O)N1 | 88.4% (inactive)
20 | CC1CCC(C(C)C)C(NNC(N)=O)C1 (stereo not given) | 108% (inactive)

Row | SMILES | growth
21 | COc1cc(/C=C/C(=O)c2c(C)oc3nc[nH]c(=O)c23)ccc1O | 117% (inactive)
22 | O=C(Oc1ccc[nH]c1=O)c1cc([N+](=O)[O-])cc([N+](=O)[O-])c1 | 75.7% (inactive)
23 | Nc1cc2c(cc1Cl)-c1ccc(Cl)cc1C2=O | 75.7% (inactive)
24 | COc1cc(/C(=C2/O[C@@H]([C@H]3COC(C)(C)O3)[C@H]3OC(C)(C)O[C@@H]23)c2ccc3ccccc3c2)cc(OC)c1OC | 59.2% (inactive)
25 | COc1ccc(-c2csc(NC(=O)CO[N+](=O)[O-])n2)cc1 | 107% (inactive)
26 | COc1cc2nc(Nc3cccc(C(=O)O)c3)nc(N)c2cc1OC | 109% (inactive)
27 | O=C(CN1N=C(c2ccc(F)cc2)CCC1=O)Nc1nc2ccccc2s1 | 8.9% (active)
28 | Cc1cc(=O)oc2cc(OCc3nn4c(Nc5nc6ccccc6s5)c(-c5ccccc5)nc4s3)ccc12 | 93.1% (inactive)
29 | COC(=O)Nc1nc2ccc(C(=O)c3ccc(F)cc3)cc2[nH]1 | -70.4% (active)
30 | CCC(=O)Oc1cc(/C=C/C(=O)O[C@H]2C[C@H]3CN4CCc5c([nH]c6cc(OC)ccc56)[C@@H]4C[C@@H]3[C@@H](C(=O)OC)[C@@H]2OC)ccc1OC | 16.3% (inactive)
31 | CN(C)c1ccc(C(=O)c2ccc(N(C)C)c(N)c2)cc1N | 7.38% (active)
32 | CN1C(=O)/C(=C/c2ccc(C(=O)Nc3ncc(Cc4cccc(C(F)(F)F)c4)s3)cc2)SC1=S | 43.3% (inactive)
33 | C=C(C)[C@@H]1CC[C@]2(COCCC#N)CC[C@]3(C)[C@H](CC[C@@H]4[C@@](C)(CCCNCCC#N)[C@H](C(=C)C)CC[C@]43C)[C@@H]12 | -16.2% [100 µM] (active)
34 | Cc1nc(NC(=O)COc2ccc(/C=C3\Cc4ccc(Cl)cc4C3=O)cc2)sc1C | 86.5% (inactive)
35 | Clc1ccc2c(NCCNc3nc(Cl)nc4ccccc34)ccnc2c1 | -67% (active)
36 | O=Nc1ccc(O)c(=O)cc1 | 4.36% (active)
37 | CCS(=O)(=O)N1CCN(c2ccc(Nc3ncc(C(N)=O)c(NC4CC4)n3)cc2)CC1 | 71.2% (inactive)
38 | CN(C)CCCC1(c2ccc(F)cc2)OCc2cc(-c3ccc4cc[nH]c4c3)ccc21 (stereo not given) | 27.6% (inactive)
39 | CCc1ccccc1-n1c(N)c(C#N)c(-c2ccc(Cl)cc2)c(C#N)c1=O | 117% (inactive)
40 | COCCNC(C)=O | 107% (inactive)
